Measurements as given in paper PMC7862700, “An all-to-all approach to the identification of sequence-specific readers for epigenetic DNA modifications on cytosine”.

Assays:
Assay in all cases: DAPPL (digital affinity profiling via proximity ligation, sequencing); 10 mM Tris-HCl pH 7.5, 50 mM NaCl, 1 mM DTT, 4% glycerol, room temperature, 30 min; GST-TFs on glutathione beads, 16-mer random dsDNA library, 0.1% formaldehyde crosslink after washing; high values mean tight binding
Conditions in all cases: protein: recombinant; tags: N-terminal GST; dsDNA, one strand shown
[1] = target: T1, FLI1 (Homo sapiens, UniProt Q01543 1-452)
T1 sequence: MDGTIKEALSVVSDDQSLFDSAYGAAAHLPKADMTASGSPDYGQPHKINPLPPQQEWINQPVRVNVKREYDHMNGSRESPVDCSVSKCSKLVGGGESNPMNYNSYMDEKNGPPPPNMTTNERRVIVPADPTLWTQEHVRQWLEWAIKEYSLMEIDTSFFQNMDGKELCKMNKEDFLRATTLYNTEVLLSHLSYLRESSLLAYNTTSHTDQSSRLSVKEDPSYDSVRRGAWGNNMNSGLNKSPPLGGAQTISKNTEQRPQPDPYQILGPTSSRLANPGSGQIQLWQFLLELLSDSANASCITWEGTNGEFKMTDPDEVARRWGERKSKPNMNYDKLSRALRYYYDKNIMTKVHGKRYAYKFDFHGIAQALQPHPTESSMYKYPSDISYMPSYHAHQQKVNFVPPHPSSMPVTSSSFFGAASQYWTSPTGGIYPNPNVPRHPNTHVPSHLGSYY
Procedure, shortened: (§1)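 Human transcription factors carrying a GST fusion were produced in yeast, bound to glutathione beads, tagged with DNA barcodes and pooled together with a tag-only sample. Each pool was held with 200 nmole of a random double-stranded 16-mer DNA library in Tris/NaCl/DTT/glycerol buffer for 30 min at room temperature, then washed, crosslinked in 0.1% formaldehyde, proximity-ligated with BsaI/T4 ligase (1 h, 37 °C), PCR-amplified and sequenced on an Illumina NextSeq500. Binding signal is the read frequency of each hexamer for a given factor divided by its frequency in the tag-only sample.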

[2] = target: T2, ELK1 (Homo sapiens, UniProt P19419 1-428)
T2 sequence: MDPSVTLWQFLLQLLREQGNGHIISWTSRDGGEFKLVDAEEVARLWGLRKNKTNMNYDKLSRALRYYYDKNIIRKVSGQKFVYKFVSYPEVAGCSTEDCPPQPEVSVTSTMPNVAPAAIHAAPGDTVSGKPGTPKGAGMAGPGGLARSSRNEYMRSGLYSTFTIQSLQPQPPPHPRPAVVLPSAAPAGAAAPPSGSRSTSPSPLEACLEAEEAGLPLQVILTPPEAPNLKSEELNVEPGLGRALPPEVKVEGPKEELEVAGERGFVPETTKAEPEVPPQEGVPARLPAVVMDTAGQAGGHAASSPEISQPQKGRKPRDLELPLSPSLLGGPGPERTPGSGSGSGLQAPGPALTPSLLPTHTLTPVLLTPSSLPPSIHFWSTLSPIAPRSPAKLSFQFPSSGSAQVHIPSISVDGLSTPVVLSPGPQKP
Procedure, shortened: as §1

[3] = target: T3, GABPA (Homo sapiens, UniProt Q06546 1-454)
T3 sequence: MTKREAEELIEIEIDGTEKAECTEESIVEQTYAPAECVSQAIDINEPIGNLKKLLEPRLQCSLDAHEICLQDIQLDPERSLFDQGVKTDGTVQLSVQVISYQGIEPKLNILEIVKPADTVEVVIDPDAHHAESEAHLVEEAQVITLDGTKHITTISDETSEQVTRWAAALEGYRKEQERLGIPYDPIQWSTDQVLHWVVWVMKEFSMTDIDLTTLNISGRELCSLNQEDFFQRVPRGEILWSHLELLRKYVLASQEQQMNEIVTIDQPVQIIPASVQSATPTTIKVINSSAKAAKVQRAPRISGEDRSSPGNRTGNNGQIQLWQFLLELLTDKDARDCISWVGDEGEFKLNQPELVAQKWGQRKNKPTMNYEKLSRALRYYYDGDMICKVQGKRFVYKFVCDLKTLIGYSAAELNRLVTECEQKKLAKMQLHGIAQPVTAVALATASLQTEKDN
Procedure, shortened: as §1

[4] = target: T4, ERG (Homo sapiens, UniProt P11308 1-479)
T4 sequence: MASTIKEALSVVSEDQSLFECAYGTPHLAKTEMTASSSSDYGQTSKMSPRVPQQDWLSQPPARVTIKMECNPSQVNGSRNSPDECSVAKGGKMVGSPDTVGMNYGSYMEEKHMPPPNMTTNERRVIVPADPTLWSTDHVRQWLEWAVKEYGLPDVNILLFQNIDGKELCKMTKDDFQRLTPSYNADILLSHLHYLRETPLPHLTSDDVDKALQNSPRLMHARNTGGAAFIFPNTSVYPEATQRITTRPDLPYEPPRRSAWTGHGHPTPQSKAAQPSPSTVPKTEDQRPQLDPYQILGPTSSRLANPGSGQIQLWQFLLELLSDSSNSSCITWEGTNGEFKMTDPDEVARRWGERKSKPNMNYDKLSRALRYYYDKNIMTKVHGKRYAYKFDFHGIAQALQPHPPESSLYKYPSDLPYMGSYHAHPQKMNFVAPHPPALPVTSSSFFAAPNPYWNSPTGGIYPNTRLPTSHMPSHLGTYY
Procedure, shortened: as §1

[5] = target: ELF1 (Homo sapiens, UniProt P32519 1-619)
Sequence of ELF1 (P32519 whole entry): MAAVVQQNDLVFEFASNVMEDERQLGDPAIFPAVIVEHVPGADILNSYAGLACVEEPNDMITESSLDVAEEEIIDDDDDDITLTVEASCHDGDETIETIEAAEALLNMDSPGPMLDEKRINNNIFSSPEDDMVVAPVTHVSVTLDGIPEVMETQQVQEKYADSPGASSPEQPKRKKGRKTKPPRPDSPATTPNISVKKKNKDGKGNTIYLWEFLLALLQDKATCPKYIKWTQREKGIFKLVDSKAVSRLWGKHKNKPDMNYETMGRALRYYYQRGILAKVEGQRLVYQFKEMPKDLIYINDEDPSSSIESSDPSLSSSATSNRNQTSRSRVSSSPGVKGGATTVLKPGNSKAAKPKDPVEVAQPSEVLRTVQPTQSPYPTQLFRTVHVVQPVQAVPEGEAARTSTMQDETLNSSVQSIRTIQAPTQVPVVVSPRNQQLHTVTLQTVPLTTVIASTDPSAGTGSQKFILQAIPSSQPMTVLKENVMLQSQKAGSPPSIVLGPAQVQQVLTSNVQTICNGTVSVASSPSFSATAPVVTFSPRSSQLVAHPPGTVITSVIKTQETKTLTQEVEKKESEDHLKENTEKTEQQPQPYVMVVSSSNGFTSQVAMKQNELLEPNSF
Procedure, shortened: as §1

[6] = target: T5, EHF (Homo sapiens, UniProt Q9NZC4 1-300)
T5 sequence: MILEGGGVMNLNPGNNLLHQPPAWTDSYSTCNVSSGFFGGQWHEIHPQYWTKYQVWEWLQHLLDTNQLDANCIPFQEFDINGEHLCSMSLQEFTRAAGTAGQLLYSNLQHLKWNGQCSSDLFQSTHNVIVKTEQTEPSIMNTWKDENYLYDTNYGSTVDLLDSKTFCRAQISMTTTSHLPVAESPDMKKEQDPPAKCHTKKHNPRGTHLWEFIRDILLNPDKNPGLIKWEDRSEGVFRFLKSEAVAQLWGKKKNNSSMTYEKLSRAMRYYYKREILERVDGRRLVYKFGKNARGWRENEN
Procedure, shortened: as §1

[7] = target: SPI1 (Homo sapiens, UniProt P17947 1-270)
Procedure, shortened: as §1

[8] = target: SPIB (Homo sapiens, UniProt Q01892 1-262)
Sequence of SPIB (Q01892 whole entry): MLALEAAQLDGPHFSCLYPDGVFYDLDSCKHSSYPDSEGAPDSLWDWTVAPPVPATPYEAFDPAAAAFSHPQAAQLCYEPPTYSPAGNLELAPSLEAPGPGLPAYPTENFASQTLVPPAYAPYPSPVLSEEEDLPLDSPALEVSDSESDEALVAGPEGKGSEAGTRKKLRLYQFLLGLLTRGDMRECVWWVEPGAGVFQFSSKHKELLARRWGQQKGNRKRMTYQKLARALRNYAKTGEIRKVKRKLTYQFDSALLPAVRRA
Procedure, shortened: as §1

[9] = target: T6, ELK3 (Homo sapiens, UniProt P41970 1-407)
T6 sequence: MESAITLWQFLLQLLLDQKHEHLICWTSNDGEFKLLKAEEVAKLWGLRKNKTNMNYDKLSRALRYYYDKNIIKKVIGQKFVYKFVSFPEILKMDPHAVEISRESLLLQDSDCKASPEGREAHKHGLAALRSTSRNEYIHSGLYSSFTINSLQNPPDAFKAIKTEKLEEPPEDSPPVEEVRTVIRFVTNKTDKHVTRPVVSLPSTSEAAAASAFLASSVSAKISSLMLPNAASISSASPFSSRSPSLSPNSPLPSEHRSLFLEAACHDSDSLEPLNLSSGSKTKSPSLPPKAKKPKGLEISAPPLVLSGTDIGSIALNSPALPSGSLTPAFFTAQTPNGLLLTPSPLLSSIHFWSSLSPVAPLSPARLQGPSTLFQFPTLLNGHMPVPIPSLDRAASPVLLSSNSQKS
Procedure, shortened: as §1

| Sequence | binding signal [1] | binding signal [2] | binding signal [3] | binding signal [4] | binding signal [5] | binding signal [6] | binding signal [7] | binding signal [8] | binding signal [9] |
| --- | --- | --- | --- | --- | --- | --- | --- | --- | --- |
| CAACTG | 1.18 fold enrichment (6-mer frequency, TF over GST control) | 1.15 fold enrichment (6-mer frequency, TF over GST control) | 1.15 fold enrichment (6-mer frequency, TF over GST control) | 1.2 fold enrichment (6-mer frequency, TF over GST control) | 1.27 fold enrichment (6-mer frequency, TF over GST control) | 1.17 fold enrichment (6-mer frequency, TF over GST control) | 1.05 fold enrichment (6-mer frequency, TF over GST control) | 1.13 fold enrichment (6-mer frequency, TF over GST control) | 1.09 fold enrichment (6-mer frequency, TF over GST control) |
| TAACTT | 1.41 fold enrichment (6-mer frequency, TF over GST control) | 1.39 fold enrichment (6-mer frequency, TF over GST control) | 1.34 fold enrichment (6-mer frequency, TF over GST control) | 1.34 fold enrichment (6-mer frequency, TF over GST control) | 1.46 fold enrichment (6-mer frequency, TF over GST control) | 1.35 fold enrichment (6-mer frequency, TF over GST control) | 1.62 fold enrichment (6-mer frequency, TF over GST control) | 1.43 fold enrichment (6-mer frequency, TF over GST control) | 1.27 fold enrichment (6-mer frequency, TF over GST control) |
| AAGTGG | 1.09 fold enrichment (6-mer frequency, TF over GST control) | 1.19 fold enrichment (6-mer frequency, TF over GST control) | 1.22 fold enrichment (6-mer frequency, TF over GST control) | 1.16 fold enrichment (6-mer frequency, TF over GST control) | 1.17 fold enrichment (6-mer frequency, TF over GST control) | 1.24 fold enrichment (6-mer frequency, TF over GST control) | 1.5 fold enrichment (6-mer frequency, TF over GST control) | 1.26 fold enrichment (6-mer frequency, TF over GST control) | 1.33 fold enrichment (6-mer frequency, TF over GST control) |
| CACCCG | 1.14 fold enrichment (6-mer frequency, TF over GST control) | 1.24 fold enrichment (6-mer frequency, TF over GST control) | 1.18 fold enrichment (6-mer frequency, TF over GST control) | 1.21 fold enrichment (6-mer frequency, TF over GST control) | 1.2 fold enrichment (6-mer frequency, TF over GST control) | 1.2 fold enrichment (6-mer frequency, TF over GST control) | 1.12 fold enrichment (6-mer frequency, TF over GST control) | 1.28 fold enrichment (6-mer frequency, TF over GST control) | 1.17 fold enrichment (6-mer frequency, TF over GST control) |
| CACACG | 1.14 fold enrichment (6-mer frequency, TF over GST control) | 1.11 fold enrichment (6-mer frequency, TF over GST control) | 1.23 fold enrichment (6-mer frequency, TF over GST control) | 1.07 fold enrichment (6-mer frequency, TF over GST control) | 1.21 fold enrichment (6-mer frequency, TF over GST control) | 1.12 fold enrichment (6-mer frequency, TF over GST control) | 1.08 fold enrichment (6-mer frequency, TF over GST control) | 1.15 fold enrichment (6-mer frequency, TF over GST control) | 1.03 fold enrichment (6-mer frequency, TF over GST control) |
| TGTACT | 1.28 fold enrichment (6-mer frequency, TF over GST control) | 1.44 fold enrichment (6-mer frequency, TF over GST control) | 1.24 fold enrichment (6-mer frequency, TF over GST control) | 1.24 fold enrichment (6-mer frequency, TF over GST control) | 1.35 fold enrichment (6-mer frequency, TF over GST control) | 1.3 fold enrichment (6-mer frequency, TF over GST control) | 1.25 fold enrichment (6-mer frequency, TF over GST control) | 1.21 fold enrichment (6-mer frequency, TF over GST control) | 1.35 fold enrichment (6-mer frequency, TF over GST control) |
| GACCTG | 1.19 fold enrichment (6-mer frequency, TF over GST control) | 1.26 fold enrichment (6-mer frequency, TF over GST control) | 1.19 fold enrichment (6-mer frequency, TF over GST control) | 1.26 fold enrichment (6-mer frequency, TF over GST control) | 1.27 fold enrichment (6-mer frequency, TF over GST control) | 1.28 fold enrichment (6-mer frequency, TF over GST control) | 1.26 fold enrichment (6-mer frequency, TF over GST control) | 1.17 fold enrichment (6-mer frequency, TF over GST control) | 1.35 fold enrichment (6-mer frequency, TF over GST control) |
